The list is not random: actives were taken first. Their share in the collection is about 2.6%.
PABP FP inh: PABP poly(A) RNA binding inhibitors, primary screen, biochemical, fluorescence polarization, uHTS. Polyadenylate-binding protein 1 (Homo sapiens), P11940. calls only at 35 µM. hit rate 1% among 290,000. AID 2014, 2009;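 also: calls also rest on retests at 20 µM and on dose response follow-up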
Target sequence (P11940 whole entry, looked up): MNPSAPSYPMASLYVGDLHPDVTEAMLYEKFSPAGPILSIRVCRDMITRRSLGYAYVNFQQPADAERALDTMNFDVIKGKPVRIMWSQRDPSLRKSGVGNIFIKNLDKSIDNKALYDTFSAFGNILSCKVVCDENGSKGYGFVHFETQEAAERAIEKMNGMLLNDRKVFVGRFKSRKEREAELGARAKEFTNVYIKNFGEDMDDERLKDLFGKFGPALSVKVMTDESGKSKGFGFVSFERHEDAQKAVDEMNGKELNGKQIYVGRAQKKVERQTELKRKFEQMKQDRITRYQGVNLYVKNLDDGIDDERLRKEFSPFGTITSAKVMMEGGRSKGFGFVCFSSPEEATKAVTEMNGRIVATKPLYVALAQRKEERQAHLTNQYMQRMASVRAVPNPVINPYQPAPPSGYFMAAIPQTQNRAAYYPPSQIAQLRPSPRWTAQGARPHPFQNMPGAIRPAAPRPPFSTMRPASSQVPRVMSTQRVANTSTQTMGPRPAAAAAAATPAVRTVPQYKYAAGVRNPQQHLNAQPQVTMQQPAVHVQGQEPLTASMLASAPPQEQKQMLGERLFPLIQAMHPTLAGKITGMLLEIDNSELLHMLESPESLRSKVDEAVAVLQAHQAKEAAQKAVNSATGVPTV
PABP1 MLLE inh: inhibitors of PABP1 MLLE–PAM2 peptide binding, primary screen, biochemical, fluorescence polarization, FITC-PAM2, GST-MLLE; inhibition, % at 20 µM; hit rate 0.36% among 360,000; in the data active = inhibition above about 35%, passing the limit was not always enough
APOBEC3G inh: APOBEC3G DNA deaminase inhibitors, primary screen, biochemical, fluorescence, single-stranded DNA substrate, uHTS; DNA dC->dU-editing enzyme APOBEC-3G (Homo sapiens), Q9HC16; recombinant A3G, ssDNA deamination FAM/TAMRA fluorescence; inhibition, % at 20 µM; hit rate 0.28% among 330,000;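 active = inhibition of at least 40% at 20 µM, with no more than 30% in the related APOBEC3A deaminase screen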
PHOSPHO1 inh: PubChem AID 1565; recombinant PHOSPHO1, absorbance phosphatase assay; Phosphoethanolamine/phosphocholine phosphatase (Homo sapiens), Q8TCT1; hit rate 1.1% among 290,000; inhibition, % at 13.3 µM; in the data active = inhibition above about 60%
A3A deaminase: APOBEC3A ssDNA deaminase inhibitors, primary screen, selectivity assay for APOBEC3G inhibitor project, biochemical, FAM/TAMRA oligo cleavage fluorescence | recombinant A3A, FAM/TAMRA ssDNA deamination fluorescence | inhibition, % at 20 µM | hit rate 0.41% among 330,000 | AID 493011, 2011;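 active = at least 40% inhibition at 20 µM here, with at most 30% in a related deaminase screen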
eIF4H inh: human eIF4H binding inhibitors, primary screen, translation initiation inhibitor project, biochemical, uHTS, fluorescence polarization; eIF4H fluorescence polarization binding assay; inhibition, % at 35 µM; hit rate 0.94% among 290,000;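 also: calls also rest on retests at 20 µM and on dose response follow-up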
Each line names hits and unclear results; the compound was inactive in the other large screens. Unless noted, no rule for the calls is given here.

Cc1ccc(S(=O)(=O)N2C(=O)[C@@H]3Cc4ccccc4CN3C2=O)cc1	none
Cc1ccc(N(C(=O)Nc2ccccc2)C2=NCCC2)cc1	PABP FP inh active, eIF4H inh 88
Clc1ccc(-c2nc3ncccn3c2Nc2ccc3c(c2)OCO3)cc1	PABP FP inh active, eIF4H inh 61
COc1cc(C(CC(=O)N2CCCC2)c2c(OC)cc(OC)c3ccc(=O)oc23)cc(OC)c1OC (stereo unspecified)	PABP1 MLLE inh 43, eIF4H inh 52
COC(=O)C(NNc1ccccc1)(NC(=O)c1ccc(F)cc1)C(F)(F)F (stereo unspecified)	PHOSPHO1 inh 92
O=C(CNC(=O)C12CC3CC(CC(C3)C1)C2)NC1=NCCS1	PABP1 MLLE inh 45
O=C(Nc1ccc(NC(=S)NC(=O)c2ccco2)cc1)c1ccccc1	none
O=C(CCN1C(=O)/C(=C\C=C\c2ccccc2)SC1=S)Nc1cccc(C(=O)O)c1	PABP FP inh active, eIF4H inh 88
Cn1c(=S)n(C)c2ccccc21	none
Cc1ccc(-c2cc(-c3ccccc3Cl)c(C#N)c(N)n2)o1	PABP FP inh active, eIF4H inh 66
OCCC1CN(Cc2nc(-c3ccccc3)cs2)CCN1C1CCCC1 (stereo unspecified)	PHOSPHO1 inh 64
O=C(NCc1ccccc1)c1[nH]c(C(F)(F)F)nc1-c1ccccc1	none (no result: PABP FP inh, APOBEC3G inh, PHOSPHO1 inh, A3A deaminase, eIF4H inh)
COc1ccc(OC)c(NC(=O)CCN2CCN(c3ccccc3OC)CC2)c1	none
Cc1cc2oc(=O)cc(CN3CCCCC3)c2cc1C(C)C	none
COc1ccc(CNS(=O)(=O)c2cn(C)c(=O)n(C)c2=O)cc1	none
CSc1nccc(Oc2ccc(C#N)cc2)n1	none
CN(C)c1cc(Cl)c2nonc2c1N	none
Cc1ccc(CN2CCSc3ccc(C(=O)NC4CCCC4)cc32)cc1	none (no result: PABP FP inh, eIF4H inh)
COc1ccc(C(C)NC(=O)Cc2cccs2)cc1OC (stereo unspecified)	none
COC(=O)CCCC1=CC2=CC(=O)C(C)(OC(=O)c3cccs3)C(=O)C2=CN1Cc1ccco1 (stereo unspecified)	PABP FP inh active, eIF4H inh 61
COc1ccccc1-n1cnnc1SCC(=O)N1CCN(C(=O)c2ccco2)CC1	none
CCOc1cccc(=O)c2c(C)n(C)c(C)c12	PABP FP inh active, eIF4H inh 60
O=C(c1cccc(S(=O)(=O)N2CCOCC2)c1)N1CCCC(C(F)(F)F)C1 (stereo unspecified)	none (no result: PABP FP inh, PHOSPHO1 inh, eIF4H inh)
O=C(O)C(Cc1ccccc1)N1C(=O)/C(=C/C=C/c2ccco2)SC1=S (stereo unspecified)	PABP FP inh active, eIF4H inh 85 (no result: APOBEC3G inh, A3A deaminase)
Clc1cccc(-c2nnc(SCc3nc4ccccc4[nH]3)n2Cc2ccco2)c1	PHOSPHO1 inh 77
O=C1CC(=O)c2c1cccc2[N+](=O)[O-]	PABP FP inh active, eIF4H inh 65 (no result: PABP1 MLLE inh, APOBEC3G inh, A3A deaminase)
COc1ccc(C(=O)N/N=C/c2cc3ccccc3[nH]c2=S)cc1	PHOSPHO1 inh 91
Oc1cccc(/C=N/N=C/c2cccc(O)c2O)c1O	none
COc1ccc(-c2n[nH]c(=S)n2Cc2ccco2)cc1	PHOSPHO1 inh 102
O=C(Nc1nccs1)[C@@H]1CCCN1C(=O)c1cccs1	none
CCOC(=O)/C(=C\c1ccc(C)cc1)NC(=O)c1ccccc1	PABP FP inh active, eIF4H inh 78
Cc1ccc(S(=O)(=O)N(C)/N=C2/C(=O)N(CC(=O)O)c3ccccc32)cc1	none
O=C(COc1ccc(/C=N/NC(=O)c2ccccc2O)cc1)Nc1ccccc1	PABP FP inh active
S=C(NCCc1cccc(Cl)c1)NC1CCCCC1	none
COc1ccc(NC(=O)Cn2cnc3ccccc3c2=O)cc1OC	none
COc1cccc(/C=C2\SC(=O)N(CC(=O)NC3C=CS(=O)(=O)C3)C2=O)c1 (stereo unspecified)	PABP1 MLLE inh 41
O=c1[nH]nc(Sc2ccccc2)c(=S)[nH]1	PABP1 MLLE inh 45 (no result: PABP FP inh, APOBEC3G inh, PHOSPHO1 inh, A3A deaminase, eIF4H inh)
c1coc(-c2ncc[nH]2)c1	PABP FP inh active, eIF4H inh 102
CC1(C)Oc2ccc3ccc(=O)oc3c2/C(=C/N)C1=O	PHOSPHO1 inh 72.9
COC(=O)c1ccc(CSc2nnc3n(Cc4ccccc4OC)c(=O)c4ccccc4n23)o1	PHOSPHO1 inh 73.2
Cc1[nH]n(-c2ccccc2)c(=S)c1C=Nc1cccc([N+](=O)[O-])c1	PHOSPHO1 inh 107
C/C(=N\NC(=O)c1cc(O)ccc1O)c1cccc(NC(=O)c2cccc(Cl)c2)c1	PABP FP inh active, eIF4H inh 85
O=C(NNC(=S)Nc1cccc2ccccc12)c1cccc(Br)c1	PHOSPHO1 inh 64
CCOC(=O)CCCNC(=O)CCNC(=O)c1ccc(OCC)cc1	PABP FP inh active, eIF4H inh active
CC(C(=O)Nc1ncc([N+](=O)[O-])s1)N1C(=O)c2ccccc2S1(=O)=O (stereo unspecified)	none (no result: PABP FP inh, PHOSPHO1 inh, eIF4H inh)
OC[C@@H]1CN(Cc2cccc(C(F)(F)F)c2)C[C@H](n2cnc3c(NC4CC4)ncnc32)O1	none (no result: PABP FP inh, APOBEC3G inh, PHOSPHO1 inh, A3A deaminase, eIF4H inh)
N#CC1=C(N)SC(N)=C(C#N)C1CCc1ccccc1	PABP FP inh inconclusive, eIF4H inh inconclusive
Cc1ccc(C2=NNC(=O)C(c3ccc(Cl)cc3)C2)cc1 (stereo unspecified)	none
CCC(=O)N1CCN(c2ccnc3cc(Cl)ccc23)CC1	none
[O-][n+]1c2ccccc2[n+]([O-])c2cc(O)ccc21	PABP FP inh active, eIF4H inh 106
CCOc1ccc(C(CC(=O)O)NC(=O)Cc2ccc(Cl)cc2)cc1 (stereo unspecified)	none
COCCOC(=O)C1=C(C)NC(=O)NC1c1c(Cl)nc2ccccn2c1=O (stereo unspecified)	PABP1 MLLE inh 40.9
COc1ccc(CNc2nc3ccccc3n2Cc2ccccc2)cc1OC	none
COc1ccccc1N(C)S(=O)(=O)c1ccc(C(=O)Nc2ccncc2)cc1	none (no result: PABP FP inh, PHOSPHO1 inh, eIF4H inh)
CC(=O)Nc1ccc(NC(=O)C(C)OC(=O)c2cccc(S(=O)(=O)N3CCCCC3)c2)cc1 (stereo unspecified)	none
CNC(=S)NNS(=O)(=O)c1ccc(OC)cc1OC	none
CCCn1c2ccccc2c2nnc(SC(CC)C(=O)Nc3sc4c(c3C#N)CCCC4)nc21 (stereo unspecified)	PHOSPHO1 inh 61
